Assay [1] in a line: TOX21_p53_BLA_p2_viability: Viability Assessment in the Tox21 HCT-116 p53 Agonism Beta-lactamase Assay, Phase 2 (AID 2283591).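 Also: compound exposure lasted 16 h at 37 °C; actives lower the ATP signal meaning cytotoxicity.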 The essentials:
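Cytotoxicity readout: CellTiter-Glo ATP luminescence, 30 min at room temperature, after the beta-lactamase read. Cells were HCT116 exposed 16 h at 37C to compounds pin-transferred at 217-fold dilution from DMSO stocks.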

For assay [2], the target named is Cellular tumor antigen p53 (Homo sapiens) (UniProt P04637). Description: TOX21_p53_BLA_p2_ratio: Tox21 HCT-116 p53 Agonism Beta-lactamase Assay, Ratio, Phase 2 (AID 2283592). The essentials:
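Plated HCT116 p53-bla cells (4000/well) received compound after 5 h, then 16 h at 37C/5% CO2. CCF4-AM added, 2 h RT. Ratio of 460 to 530 nm emission taken as the p53 reporter signal.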

Assay [3] is described as follows: TOX21_p53_BLA_p3_viability: Viability Assessment in the Tox21 HCT-116 p53 Agonism Beta-lactamase Assay, Phase 3 (AID 2283593).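 Also: cells exposed to compound for 16 h before reading.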 The essentials: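 Cellular ATP was quantified by CellTiter-Glo luminescence, read after 30 min at room temperature. Beforehand, HCT116 cells (4000/well) received compound 5 h post-seeding, 217-fold diluted from DMSO, then incubated 16 h at 37C.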

In assay [4] the target is Cellular tumor antigen p53 (Homo sapiens) (UniProt P04637). Put plainly: TOX21_p53_BLA_p3_ratio: Tox21 HCT-116 p53 Agonism Beta-lactamase Assay, Ratio, Phase 3 (AID 2283596). The essentials: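 Cells were seeded at 4000/well, rested 5 h at 37C, then dosed with DMSO compound solutions (217-fold dilution) for 16 h. CCF4-AM substrate was loaded for 2 h at room temperature, and the 460/530 nm emission ratio was fitted for gain of signal versus DMSO.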

A short description of assay [5]: TOX21_p53_BLA_p4_viability: Viability Assessment in the Tox21 HCT-116 p53 Agonism Beta-lactamase Assay, Phase 4 (AID 2283597).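 Also: hits lower the luminescence signal meaning cytotoxicity.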 The essentials:
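Readout: ATP luminescence (CellTiter-Glo), measured 30 min after reagent addition at RT. The reagent followed a 2 h CCF4-AM incubation, and the cells had been exposed to compound for 16 h at 37C.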

The target of assay [6] is Cellular tumor antigen p53 (Homo sapiens) (UniProt P04637). Put plainly: TOX21_p53_BLA_p5_ratio: Tox21 HCT-116 p53 Agonism Beta-lactamase Assay, Ratio, Phase 5 (AID 2283599). The essentials:
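Beta-lactamase reporter ratio (blue 460 nm over green 530 nm, 405 nm excitation) after 2 h CCF4-AM loading, in HCT-116 cells exposed 16 h at 37 C to compounds pinned at 217-fold dilution. Increases relative to DMSO baseline scored.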

Assay [7] is described as follows: TOX21_p53_BLA_p5_viability: Viability Assessment in the Tox21 HCT-116 p53 Agonism Beta-lactamase Assay, Phase 5 (AID 2283600). The essentials: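 Workflow: seed 4000 cells per well, wait 5 h, add compounds (DMSO, 217-fold dilution), incubate 16 h, load CCF4-AM 2 h, add CellTiter-Glo, read luminescence after 30 min.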
For assay [8], the target named is Cellular tumor antigen p53 (Homo sapiens) (UniProt P04637). Put plainly: TOX21_p53_BLA_p4_ratio: Tox21 HCT-116 p53 Agonism Beta-lactamase Assay, Ratio, Phase 4 (AID 2283601). The essentials: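 Signal is the blue/green (460nm/530nm) ratio of cleaved versus uncleaved CCF4-AM substrate, read after 2 h substrate loading. Cells were HCT116 carrying the p53-responsive beta-lactamase reporter, dosed 16 h at 37C, 5% CO2; CellTiter-Glo measured in parallel.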

For orientation: AC50 means the midpoint of the concentration-response curve, whichever way the signal moves.

Records with an inconclusive call do not appear. The source made the active and inactive calls. The calls were made as follows: active = hit-call score of the fitted dose curve at least 0.9, where 1 is the maximum; inconclusive = response in the unintended direction; inactive = score below 0.9. Where a SMILES comes first, the peptide text is derived from it. [ ]: non-standard residue; d: D form. Orn = NCCC[C@H](N)C(=O)O

Chain of Cellular tumor antigen p53 (Homo sapiens) (P04637 whole entry, looked up): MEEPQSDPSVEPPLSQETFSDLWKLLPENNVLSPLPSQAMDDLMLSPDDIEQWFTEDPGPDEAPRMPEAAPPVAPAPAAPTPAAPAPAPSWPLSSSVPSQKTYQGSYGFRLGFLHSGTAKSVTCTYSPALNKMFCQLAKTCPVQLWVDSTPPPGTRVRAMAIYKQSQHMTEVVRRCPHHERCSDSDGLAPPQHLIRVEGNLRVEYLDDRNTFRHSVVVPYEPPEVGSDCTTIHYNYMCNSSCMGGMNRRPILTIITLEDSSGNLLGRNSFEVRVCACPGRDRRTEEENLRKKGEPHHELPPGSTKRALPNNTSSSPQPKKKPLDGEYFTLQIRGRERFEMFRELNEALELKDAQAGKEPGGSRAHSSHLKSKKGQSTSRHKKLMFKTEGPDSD

As to `Nc1[nH]c(=O)ncc1F`, the call in assay [1], in assay [2], in assay [3], in assay [4], in assay [5] and in assay [6] was inactive. The molecule was classed as inactive in assay [7] and in assay [8].
In the case of `CC(C)=CCOc1ccc(/C=C/C(=O)c2ccc(OCC=C(C)C)cc2OCC(=O)O)cc1`, the AC50 was 8 µM (active) in assay [1]; 6.92 µM (active) in assay [2]; 14.9 µM (active) in assay [3]; 13.8 µM (active) in assay [4]; 7.92 µM (active) in assay [5]; 9.9 µM (active) in assay [6]. Also, in assay [8], the AC50 was 7.21 µM (active). For the same molecule, the outcome in assay [7] was inactive.
For the molecule `CCCCCCCCCOC(=O)c1ccc(O)cc1`, the concentration at half-maximal activity (AC50) is 53.3 µM (active) in assay [1], 80.5 µM (active) in assay [2], 23 µM (active) in assay [5] and 39.3 µM (active) in assay [8]. Also, the result in assay [3], in assay [4], in assay [6] and in assay [7] was inactive.
Turning to `CCN(CC)C(=O)/C(C#N)=C/c1cc(O)c(O)c([N+](=O)[O-])c1`, the call in assay [1], in assay [3], in assay [4], in assay [5], in assay [6] and in assay [7] was inactive. In addition, the result in assay [8] was inactive. The AC50 in assay [2] was 33.7 µM (active).
On to `CCCC(C(=O)OCCN(CC)CC)(c1ccccc1)c1ccccc1`, for which the molecule was called inactive in assay [1], in assay [2], in assay [3], in assay [4], in assay [6] and in assay [7]. Further, the result in assay [8] was inactive. For the same molecule, the half-maximal activity concentration (AC50) in assay [5] was 31.2 µM (active).
Regarding `N[C@H](C(=O)O)[C@@H]1CC(Cl)=NO1`, the AC50 in assay [1] was 15.8 µM (active); in assay [2], 5.51 µM (active); in assay [3], 9.5 µM (active); in assay [4] it was 5.91 µM (active); in assay [5], 13.7 µM (active); in assay [6] it was 5.35 µM (active). The AC50 was 11.4 µM (active) in assay [7] and 5.46 µM (active) in assay [8].
Regarding `CC(C)c1nc(N(C)S(C)(=O)=O)nc(-c2ccc(F)cc2)c1/C=C/C(O)CC(O)CC(=O)O` (stereo unspecified), the result in assay [1], in assay [2], in assay [3], in assay [4], in assay [5] and in assay [6] was inactive. The molecule was classed as inactive in assay [7] and in assay [8].
As to `Cc1cc(CC(C)CC(C)(C)C)n(O)c(=O)c1` (stereo unspecified) (tested in a mixture with another compound), the result in assay [1], in assay [2] and in assay [4] was inactive. Besides, the AC50 is 43.5 µM (active) in assay [3]; 34.1 µM (active) in assay [5]; 36.1 µM (active) in assay [6]; 41.8 µM (active) in assay [7]; 33 µM (active) in assay [8].
On to `CCO[Si](CCCCl)(OCC)OCC`, for which the outcome in assay [1], in assay [3], in assay [5], in assay [6], in assay [7] and in assay [8] was inactive. Moreover, the AC50 in assay [2] was 87.7 µM (active); in assay [4], 86.2 µM (active).
Take `N=C(N)c1ccc(OCCCOc2ccc(C(=N)N)cc2Br)c(Br)c1`: the call in assay [1], in assay [2], in assay [3], in assay [4], in assay [5] and in assay [6] was inactive. The call in assay [7] and in assay [8] was inactive.
Turning to `NCCS`, the molecule was classed as inactive in assay [1], in assay [2], in assay [3], in assay [4], in assay [5] and in assay [6]. The molecule was called inactive in assay [7] and in assay [8].
On to `CS(=O)(=O)Nc1ccc([N+](=O)[O-])cc1Oc1ccccc1`, for which the outcome in assay [1], in assay [2], in assay [3], in assay [4], in assay [5] and in assay [6] was inactive. Besides, the molecule was classed as inactive in assay [7] and in assay [8].
`CCCCCCCC/C=C\CCCCCCCCOCCO`: the AC50 in assay [1] is 72.5 µM (active); in assay [2], 96.6 µM (active); in assay [3] it was 29.2 µM (active); in assay [4], 80.3 µM (active); in assay [5], 72.6 µM (active); in assay [6], 56.2 µM (active). Besides, the values for the concentration at half-maximal activity (AC50) in assay [7] and in assay [8] were 21.1 µM (active) and 105 µM (active), respectively.
As for `O=C(O)c1cc(O)c(O)c(O)c1`, the molecule was classed as inactive in assay [1], in assay [2], in assay [3], in assay [4], in assay [5] and in assay [6]. The molecule was called inactive in assay [7] and in assay [8].
In the case of `Clc1cc(Cl)c(OCC#CI)cc1Cl`, the call in assay [1], in assay [3], in assay [4], in assay [7] and in assay [8] was inactive. Further, the AC50 in assay [2] was 33.7 µM (active); in assay [5], 23 µM (active); in assay [6], 39.7 µM (active).
Consider `CC(C)c1ccc2sc3ccccc3c(=O)c2c1`, for which the call in assay [1], in assay [2], in assay [3], in assay [4], in assay [6] and in assay [7] was inactive. The outcome in assay [8] was inactive. Also, the half-maximal activity concentration (AC50) in assay [5] was 72.8 µM (active).
On to `CC1CCCO1` (stereo unspecified), for which the call in assay [1], in assay [2], in assay [3], in assay [4], in assay [5] and in assay [7] was inactive. Besides, the result in assay [8] was inactive. Besides, the AC50 in assay [6] was 85.2 µM (active).
`CC(C)C[C@@H]1NC(=O)[C@H](CCCN)NC(=O)[C@H](C(C)C)NC(=O)[C@@H]2CCCN2C(=O)[C@@H](Cc2ccccc2)NC(=O)[C@H](CC(C)C)NC(=O)[C@H](CCCN)NC(=O)[C@H](C(C)C)NC(=O)[C@@H]2CCCN2C(=O)[C@@H](Cc2ccccc2)NC1=O` (cyclo(V[Orn]L[dF]PV[Orn]L[dF]P)): the AC50 in assay [1] was 8.09 µM (active); in assay [3], 5.88 µM (active); in assay [5], 5.84 µM (active); in assay [7], 4.51 µM (active); in assay [8] it was 2.35 µM (active). In addition, the result in assay [2], in assay [4] and in assay [6] was inactive.
For the molecule `CCCCCCCCCCCCCCCCOCCOCCOCCOCCOCCOCCOCCOCCOCCOCCOCCOCCOCCOCCOCCOCCOCCOCCOCCOCCO`, the AC50 in assay [1] was 30.1 µM (active); in assay [2], 29.5 µM (active); in assay [3], 6.03 µM (active); in assay [4], 11.7 µM (active); in assay [5], 34.5 µM (active); in assay [6], 41.4 µM (active). Besides, the figures for the AC50 in assay [7] and in assay [8] were 33.3 µM (active) and 43.5 µM (active), respectively.
On to `c1ccc(C(O[C@H]2CCCN(CCc3ccc4c(c3)OCO4)C2)c2ccccc2)cc1`, for which the molecule was called inactive in assay [1], in assay [2], in assay [3], in assay [4], in assay [5] and in assay [6]. The call in assay [7] and in assay [8] was inactive.
In the case of `CCCCCC[C@@H](CCC)C(=O)O`, the call in assay [1], in assay [2], in assay [3], in assay [4], in assay [5] and in assay [6] was inactive. In addition, the call in assay [7] and in assay [8] was inactive.
For the molecule `O=C(/C=C/c1ccc([N+](=O)[O-])cc1)c1ccccc1`, the result in assay [1], in assay [2], in assay [3], in assay [4], in assay [5] and in assay [6] was inactive. In addition, the molecule was classed as inactive in assay [7] and in assay [8].

These data come from PubChem BioAssay (EPA / NIEHS).
